Screening data from PubChem.
Rango release inh – inhibition of RanGTP-driven Rango-importin beta dissociation; Potency, µM (titrated, usually from 46.1 µM); Biochemical FRET Rango-importin beta, RanGTP-induced dissociation; O95149+P62826; 340,000 compounds, 0.071% hits; note: nearly all actives have a fitted effect of over 45% in size
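FRET read at 45 min, room temperature: inhibitors block the CFP/YFP signal rise when RanGTP (0.6 uM Ran, 2 mM GTP, 0.2 uM RCC1) frees Rango (0.1 uM) from importin beta (0.25 uM). Pre-read after 5 min compound exposure flags interference.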
CBFb-RUNX1 inh – CBF-beta/RUNX1 interaction disruption; Q01196+Q13951; AlphaScreen CBFb-His/RUNX1-biotin binding, biochemical; Potency, µM (titrated, usually from 59.8 µM), most hits filed as inhibitors; 230,000 tested, under 10 active; AID 1477; active = well fitted curve in the direction sought with a large enough effect; inconclusive = small, poorly fitted or top-dose-only effect, or effect the other way, or another doubt; inactive = no such curve, though single readings can be large or run the other way
Target sequence (Q01196 whole entry, looked up): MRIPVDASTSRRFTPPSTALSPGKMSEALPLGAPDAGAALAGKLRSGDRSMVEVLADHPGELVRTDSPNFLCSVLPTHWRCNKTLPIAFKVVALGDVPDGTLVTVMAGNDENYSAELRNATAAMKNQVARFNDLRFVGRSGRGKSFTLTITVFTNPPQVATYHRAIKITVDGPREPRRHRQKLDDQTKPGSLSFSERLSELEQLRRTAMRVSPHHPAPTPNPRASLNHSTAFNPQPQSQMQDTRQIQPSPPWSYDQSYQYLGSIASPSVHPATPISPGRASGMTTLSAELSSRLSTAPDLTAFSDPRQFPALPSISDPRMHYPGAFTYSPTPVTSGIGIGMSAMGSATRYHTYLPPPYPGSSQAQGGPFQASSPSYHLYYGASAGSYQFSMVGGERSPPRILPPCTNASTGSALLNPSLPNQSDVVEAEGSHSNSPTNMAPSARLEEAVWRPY
Target sequence (Q13951 whole entry, looked up): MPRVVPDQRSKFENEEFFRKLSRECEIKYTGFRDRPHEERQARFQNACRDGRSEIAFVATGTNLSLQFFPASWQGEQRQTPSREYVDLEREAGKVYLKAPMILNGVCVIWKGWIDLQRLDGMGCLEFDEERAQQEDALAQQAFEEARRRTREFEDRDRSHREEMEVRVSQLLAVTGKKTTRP
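AlphaScreen proximity signal reports loss of binding between His-tagged CBF-beta and biotin-labelled RUNX1, each at 30 nM. Proteins are pre-associated for 20 minutes, compounds added for 15 minutes, then beads for 90 minutes, all at ambient temperature.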
MBNL1-CUG inh – MBNL1-poly(CUG) RNA binding inhibition | 280,000 compounds, 0.036% hits | Q9NR56 | TR-FRET MBNL1-His/biotin-(CUG)12 binding, 665/545 ratio | Potency, µM (doses to about 57.5 µM), actives largely listed as inhibitors | AID 2675; active = well fitted inhibition curve with a large enough effect in the signal ratio, with a control signal flat, not every such curve was filed as active; inconclusive = small, poorly fitted or top-dose-only effect, or effect the other way, or a change in a side signal; inactive = no such curve, though single readings can be large or run the other way; the % refers to the signal ratio
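Inhibition of protein-RNA binding appears as loss of TR-FRET between terbium anti-His antibody on MBNL1-His and streptavidin-XL665 on biotin-(CUG)12. Activity is normalized to buffer-only and uninhibited-complex controls.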
Rango complex inh – Rango-importin beta binding inhibition; Q14974; Rango CFP/YFP FRET sensor + importin beta, 45 min; Potency, µM (top dose mostly 92.2 µM); 340,000 compounds, 0.031% hits; AID 540263; note: nearly all actives have a fitted effect of over 15% in size
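FRET biosensor Rango (snurportin 1 IBB between N-terminal EYFP and C-terminal Cerulean), 50 nM in PBS/1 mM DTT/0.02% Tween-20/0.1% BSA, preincubated 5 min RT with compound; 0.125 microM importin beta added, 45 min RT, CFP/YFP FRET ratio read.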
ClpP mod – qHTS Assay for Activators of ClpP | ATP-dependent Clp protease proteolytic subunit (Bacillus subtilis (strain 168)), P80244 | purified B. subtilis ClpP, FRET peptide cleavage, 20 min | Potency, µM (titrated, usually from 57.5 µM) | 340,000 compounds, 1.9% hits | AID 651965, 2013; active = well fitted falling curve with a large enough effect; inconclusive = small, poorly fitted or top-dose-only effect; inactive = no such curve, though single readings can be large or run the other way; note: the source files actives as falling curves though it sought activators and does not explain the sign; nearly all actives have a fitted effect of over 65% in size
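ClpP 10 microg/mL final, pH 8 Tris/KCl buffer with BSA, glycerol, Tween-20; compound pinned in; FRET-FV substrate; RT 20 min; Ex320/Em430; ΔFRET vs ADEP 5.8 microM, DMSO, no enzyme.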
Large screens that a line does not name were inactive. The sample as a whole holds a higher share of hits than the screen did. Unless noted, calls come from the whole dose curve.

CCc1ccc(OCC(=O)Nc2cc(-c3nc4cc(C)ccc4o3)ccc2C)cc1	ClpP mod 3.98µM (no result: Rango release inh, CBFb-RUNX1 inh, MBNL1-CUG inh, Rango complex inh)
Cc1ccc(-n2nc(CO)c(C(=O)NCc3cccnc3)n2)cc1	ClpP mod 7.94µM (no result: Rango release inh, CBFb-RUNX1 inh, MBNL1-CUG inh, Rango complex inh)
O=C(OCC1CCCO1)c1ccc2c(c1)N(Cc1cccc(Cl)c1)C(=O)c1ccccc1S2(=O)=O (stereo unspecified)	none (no result: Rango release inh, CBFb-RUNX1 inh, MBNL1-CUG inh, Rango complex inh)
O=C(O)c1cc2c(ccc3ccccc32)o1	MBNL1-CUG inh inconclusive, ClpP mod 28µM
CC1=C(C(=O)OC2CCCCC2)C(c2ccco2)C2=C(CC(C)(C)CC2=O)N1 (stereo unspecified)	ClpP mod 31.6µM
CCOc1ccc(-c2nc(CSCC(=O)N3CCN(C(=O)c4ccco4)CC3)c(C)o2)cc1	none
O=C(Nc1cccc2ccccc12)N1CCN(c2ccccc2)CC1	none
CC(C(=O)NCc1ccccc1)N1C(=O)C2CC=C(Cl)CC2C1=O (stereo unspecified)	Rango complex inh inconclusive, ClpP mod 28µM
CCc1ccc(S(=O)(=O)c2n[nH]n3c2nc(=O)c2ccccc23)cc1	ClpP mod 32µM
CC(C)(Oc1ccc(Cl)cc1)C(=O)NC1CCCCC1	ClpP mod 20µM (no result: CBFb-RUNX1 inh, MBNL1-CUG inh)
Cc1cccc(NS(=O)(=O)c2ccccc2)n1	ClpP mod 20µM
CCN(CC(=O)NC1CCS(=O)(=O)C1)S(=O)(=O)c1ccc2ccccc2c1 (stereo unspecified)	ClpP mod 25µM
COc1cc(NC(=O)C2CCN(S(=O)(=O)c3c(C)noc3/C=C/c3cccs3)CC2)cc(OC)c1	none (no result: Rango release inh, CBFb-RUNX1 inh, MBNL1-CUG inh, Rango complex inh)
COc1cc(OC)cc(C(=O)Nc2ccc(-c3nc4ccccc4o3)cc2)c1	none
COc1ccc(NC(=O)c2cc3cc(OC)ccc3oc2=O)cc1	none (no result: CBFb-RUNX1 inh, MBNL1-CUG inh)
COc1ccccc1NC(=O)c1cc2c(=O)n(C)c3ccccc3c2n1C	ClpP mod inconclusive
Cc1cccc(OC(C)c2ccnc3nc(/N=C/N(C)C)nn23)c1 (stereo unspecified)	ClpP mod 28µM
Cc1ccn2c(NCc3ccco3)c(-c3ccccc3)nc2c1	none (no result: Rango release inh, CBFb-RUNX1 inh, MBNL1-CUG inh, Rango complex inh)
COc1ccc(NC(=O)Cc2ccc(NC(=O)N3CCCCc4ccccc43)cc2)c(OC)c1	none (no result: Rango release inh, CBFb-RUNX1 inh, MBNL1-CUG inh, Rango complex inh)
CCOC(=O)N1CCC(NC(=O)CSCc2nc(-c3ccc(OC)c(OC)c3)oc2C)CC1	ClpP mod 8.9µM
O=C(Nc1ccc2c(c1)OCCO2)C1C(=O)Nc2ccccc2C(=O)N1C1CCCCC1 (stereo unspecified)	none (no result: Rango release inh, CBFb-RUNX1 inh, MBNL1-CUG inh, Rango complex inh)
CCc1ccc(NC(=O)CSc2nc(C)cc(COC)c2C#N)cc1	none (no result: Rango release inh, CBFb-RUNX1 inh, MBNL1-CUG inh, Rango complex inh)
Cc1cccc(N2CCN(CC(O)COCc3cccs3)CC2)c1C (stereo unspecified)	ClpP mod 22µM
COc1ccccc1NS(=O)(=O)c1cc(NC(=O)Nc2ccccc2)ccc1N1CCCCC1	ClpP mod 25µM
CCc1ccc(NC(=O)CC2C(=O)N(c3ccccc3)C(=O)N2C(C)C)cc1 (stereo unspecified)	none (no result: Rango release inh, CBFb-RUNX1 inh, MBNL1-CUG inh, Rango complex inh)
CCNC(=O)CSc1nnc(-c2cccs2)o1	none (no result: ClpP mod)
CCN(CC)C(=O)c1sc2c(c1C)c(=O)n(-c1ccc(Cl)c(Cl)c1)c(=O)n2Cc1ccccc1C#N	none (no result: Rango release inh, CBFb-RUNX1 inh, MBNL1-CUG inh, Rango complex inh)
O=C(O)COc1ccc(-c2nc(-c3ccccc3)c(-c3ccccc3)[nH]2)cc1	none (no result: CBFb-RUNX1 inh, ClpP mod)
COc1cccc(C2CC(=O)N3CN(C4CCCCC4)CSC3=C2C#N)c1 (stereo unspecified)	none (no result: Rango release inh, CBFb-RUNX1 inh, MBNL1-CUG inh, Rango complex inh)
CCOC(=O)c1ccc(NC(=O)C(=O)NCC2CCCO2)cc1 (stereo unspecified)	ClpP mod 32µM
CN(C)c1ccc(CNC(=O)Cn2c(=O)oc3cc(S(=O)(=O)NCc4ccccc4)ccc32)cc1	none (no result: Rango release inh, CBFb-RUNX1 inh, MBNL1-CUG inh, Rango complex inh)
CCCc1ccc(OC(=O)c2sc3ncn(Cc4cccc(F)c4)c(=O)c3c2C)cc1	none (no result: Rango release inh, CBFb-RUNX1 inh, MBNL1-CUG inh, Rango complex inh)
CCc1ccc(/C=C2\Oc3cc(OS(C)(=O)=O)ccc3C2=O)cc1	Rango release inh 8.2µM, MBNL1-CUG inh inconclusive, Rango complex inh inconclusive
OCCCN=c1cc(-c2ccccc2)oc2ccc(Cl)cc12	MBNL1-CUG inh inconclusive, ClpP mod 32µM
CC(=O)Nc1ccc(NC(=O)C2CCN(c3c(NC(C)=O)c(C)nn3-c3ccccc3)CC2)cc1	none (no result: Rango release inh, CBFb-RUNX1 inh, MBNL1-CUG inh, Rango complex inh)
COc1ccccc1Oc1nc(-c2ccccc2)cc(C)c1S(C)(=O)=O	ClpP mod 25µM
Cc1ccc(NC(=O)C2CCCN2S(=O)(=O)c2cccc3nsnc23)c(Br)c1 (stereo unspecified)	none (no result: Rango release inh, CBFb-RUNX1 inh, MBNL1-CUG inh, Rango complex inh)
Cc1cccc(N(CC(=O)NC2CC2)S(=O)(=O)c2ccc(Cl)cc2)c1	none (no result: CBFb-RUNX1 inh)
